# This is part of a sample that, as a whole, favours compounds with a hit. Of some 83,000 tested, about 20% had one in any assay.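 Testing used 96-well plates and a 48-hour single-concentration exposure. Example: -40 means 40% of the starting cells died.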 Unmarked numbers belong to inactive results. The source made the active and inactive calls. How the source made its calls: active means growth percent below 10; inactive means the rest.
# Experiments:
# Test in all cases: NCI-60 one-dose screen, 48 h (100 = growth as untreated, 0 = no growth, -100 = all killed)
# [1] = tested on: HCT-15 colon; settings: 10 µM unless noted
# [2] = tested on: HT29 colon; settings: 10 µM unless noted
# [3] = tested on: SNB-75 CNS; settings: 10 µM unless noted
# [4] = tested on: U251 CNS; settings: 10 µM unless noted
# [5] = tested on: PC-3 prostate; settings: 10 µM unless noted
# [6] = tested on: UACC-62 melanoma; settings: 10 µM unless noted
# [7] = tested on: SK-MEL-28 melanoma; settings: 10 µM unless noted
# [8] = tested on: SK-MEL-2 melanoma; settings: 10 µM unless noted
# [9] = tested on: EKVX NSCLC; settings: 10 µM
# [10] = tested on: SN12C renal; settings: 10 µM unless noted
# [11] = tested on: UO-31 renal; settings: 10 µM unless noted
# [12] = tested on: ACHN renal; settings: 10 µM unless noted
# [13] = tested on: CAKI-1 renal; settings: 10 µM unless noted
# [14] = tested on: A498 renal; settings: 10 µM unless noted
# [15] = tested on: CCRF-CEM leukemia; settings: 10 µM
# [16] = tested on: MOLT-4 leukemia; settings: 10 µM unless noted
# [17] = tested on: LOX IMVI melanoma; settings: 10 µM unless noted
# [18] = tested on: TK-10 renal; settings: 10 µM unless noted
# [19] = tested on: SNB-19 CNS; settings: 10 µM unless noted
# [20] = tested on: SK-MEL-5 melanoma; settings: 10 µM unless noted
SMILES,growth [1],growth [2],growth [3],growth [4],growth [5],growth [6],growth [7],growth [8] [%],growth [9],growth [10],growth [11],growth [12],growth [13],growth [14],growth [15],growth [16],growth [17],growth [18],growth [19],growth [20]
O=C1CSC(c2ccccc2Cl)N1c1nnc(-c2ccncc2)o1 (configuration not stated),98.5%,98.4%,95.4%,96.6%,98.5%,92.3%,101%,101,93.2%,98.3%,90.8%,94.3%,107%,72.4%,102%,94.3%,,,,
C=C1CCC2C3(C)COC(c4ccccc4)OC3CCC2(C)C1C/C=C1/C(=O)OCC1O (configuration not stated),61.9%,54.1%,35.9%,64.9%,,67.4%,,66.7,104%,66.7%,42.9%,86.7%,133%,,,,72.6%,105%,,
CCCCCCNc1nc(N2CCOCC2)c2[nH]c(NCCCCCC)nc2n1,-74.6% (active),,-95.1% (active),-93.4% (active),-21.2% (active),-97.4% (active),-94.4% (active),,-51.5% (active),-94.9% (active),-81% (active),-92.7% (active),-63.8% (active),,-32.3% (active),-53.6% (active),-100% (active),-97.2% (active),-92.7% (active),-90.6% (active)
CC(=O)Nc1nc(C)c(C(=O)NNC(=O)Nc2ccccc2)s1,96.7%,99%,98.4%,102%,85.2%,78.1%,105%,29.9,153%,92.3%,77.7%,93.3%,140%,90.7%,79.8%,115%,97.9%,159%,,
Cc1c([C@H](C(Cl)Cl)[C@H](O)[C@H]2C[C@H](C)C(=O)O2)ccc2c1C(=O)[C@H]1[C@H]2C[C@@H](Br)[C@@]23O[C@@H](CO[C@H]2O)CC13C (some centres not stated),7.63% (active),13.1%,58.4%,14.4%,30.4%,26.6%,47.6%,74,27.7%,25.1%,56.2%,45.9%,-31.4% (active),-22.6% (active),17.2%,16.4%,33.4%,,,
CC(=O)Oc1cc2ccccc2cc1C(C)C,99.1%,114%,92.3%,112%,115%,116%,113%,85.7,,111%,88.7%,97.4%,106%,81%,,109%,109%,,,
COc1cc2ncnc(Nc3ccc4c(cnn4C(=O)Nc4ccccc4)c3)c2cc1OC,83.2%,51.1%,114%,,98.9%,114%,77.3%,103,85.2%,82.1%,65.3%,94.2%,76.9%,65.1%,31.6%,80.8%,93.2%,72.3%,,90.9%
CCCCCCCCCCCCCCCCC(=O)O.CCCCCCCCCCCCCCCCCC(=O)O.CCCCCCCCCCCCCCCCCC(=O)O.CCCCCCCCCCCCCCCCCC(=O)O.CCCCCCCCCCCCCCCCCC(=O)O.CO[CH-]OC12COC1CC(O)C1(C)C(O)C(OC(C)O)C3=C(C)C(OC(=O)C(O)C([NH-])c4ccccc4)CC(O)(C(OC(=O)c4ccccc4)C21)C3(C)C.[Cu+].[Zn].[Zn].[Zn].[Zn].[Zn] (configuration not stated),20.5%,12%,,33.6%,30.5%,42.8%,80.4%,69.3,29.5%,29.9%,27.2%,36.2%,27%,,23.7%,29%,39.4%,48%,29.6%,38.4%
COc1ccc2c(c1)cn1c3ccc(O)cc3[nH]c(=O)c21,2.24% (active),-43.1% (active),,10.5%,11%,39%,27.9%,,47.9%,40.2%,23.3%,14.8%,22.2%,40.7%,18.5%,19.2%,3.95% (active),13%,21.7%,13%
OCCN1CCCN(CCCN2c3ccccc3Sc3ccc(C(F)(F)F)cc32)CC1,61.6%,8.24% (active),50.4%,33.6%,57.2%,-46.3% (active),30.7%,81.5,,62.9%,41.8%,68%,85.7%,73.7%,,23.4%,49%,,,
Cc1ccc(C(=O)NN)cc1,102%,111%,94.5%,,109%,,109%,119,97.1%,,104%,115%,,,99.5%,93%,96.5%,110%,,
Nc1nc2cc(O)ccc2n2cc3c(F)cccc3c12,35.6%,20.7%,,32.8%,42.2%,39%,20%,,24.8%,47%,2.79% (active),18.9%,-12.1% (active),41.5%,58.4%,3.96% (active),34.9%,-12.5% (active),35.9%,14.2%
O=C(Nc1ccc(-n2cc(-c3ccncc3)c(-c3ccc(Cl)c(O)c3)n2)cc1)c1ccc(Cl)c(Cl)c1,12.2%,-34.7% (active),,34.1%,17.2%,11.3%,-7.55% (active),,61.8%,65.7%,14.8%,38.4%,0.324% (active),83.8%,40.2%,22.3%,29.1%,33%,77.1%,-99.3% (active)
OCCN1CCN(CC/C=C2/c3ccccc3Sc3ccc(C(F)(F)F)cc32)CC1,71.1%,15.8%,56.5%,41%,,14.4%,68%,79.8,,72.6%,40.1%,79%,74.9%,79.2%,,41.3%,65.5%,,,56.5%
COc1cccc(-c2cc(-c3cc4ccccc4oc3=O)nc(N)n2)c1,107%,117%,,110%,89.3%,104%,91.7%,,99.2%,98.6%,55.8%,98.3%,111%,127%,87.6%,91.4%,95.4%,74.5%,,95%
C=CCN(C)C,113%,113%,,102%,105%,101%,110%,113,92%,94.7%,93.3%,105%,92.5%,91.1%,,,99.8%,119%,102%,108%
Cc1cc2cn3c4ccc(O)cc4[nH]c(=O)c3c2cc1C,3.8% (active),-67.6% (active),,-44.1% (active),37.5%,49%,-14.3% (active),,41.3%,38.5%,3.07% (active),11.8%,-5.2% (active),18.6%,-7.53% (active),-18.2% (active),4.61% (active),0.912% (active),40.7%,-31.5% (active)
O=c1c2c(c3ccccc3n1-c1ccccc1)NC(=S)NC2c1ccccc1 (configuration not stated),97.1%,132%,,107%,-47.1% (active),96%,116%,,97.1%,90.4%,71.7%,96.1%,105%,102%,-25% (active),66.2%,97.9%,226%,99%,97.9%
CCC(C)C1NC(=O)C(CC(C)C)NC(=O)C(C)NC(=O)C(C(C)C)NC(=O)C(CCCCN)NC(=O)C(CC(C)C)NC(=O)C(C(C)C)NC(=O)[C@H](C)NC(=O)C(C(C)CC)NC(=O)C(CCCN=C(N)N)NC(=O)C(CCCCN)NC(=O)C(CCCN=C(N)N)NC(=O)C(CCCCN)NC(=O)C([C@H](C)CC)NC(=O)C(CCCCN)NC1=O (some centres not stated),26.7%,3.41% (active),28.8%,3.51% (active),-4.78% (active),21.3%,41.3%,37.3,15.3%,10.9%,21.8%,3.41% (active),8.2% (active),20.8%,8.98% (active),-6.28% (active),35.4%,20.2%,,
CCN(CC)c1ccc2nc3ccc(N=Nc4ccc(O)cc4)cc3[n+](-c3ccccc3)c2c1,65.6%,28.9%,,44.1%,48.3%,59.3%,52.2%,76.8,77.6%,75.5%,48.5%,60.2%,90.5%,75%,12.8%,18.1%,36.5%,66.6%,73.3%,
CC(=O)N(N=O)c1ccc([N+](=O)[O-])cc1Cl,54.6%,89.7%,81.2%,57.8%,47.4%,27.9%,68.5%,73.1,,47.4%,57.3%,58.9%,100%,,46.8%,58.4%,72.7%,130%,,
O=c1[nH]c2cc(O)ccc2n2cc3c(F)cccc3c12,38.7%,46.2%,,27.6%,46.4%,39.8%,24.7%,,25.2%,53.6%,12%,24.5%,-8.76% (active),39.5%,49%,6.71% (active),36.8%,6.81% (active),42.3%,8.21% (active)
CCCCCSc1ccc2nc(NC(=O)OCCC)sc2c1,26.1%,15.9%,13.3%,,27.7%,31.1%,70.9%,51.7,34.2%,57.4%,51.8%,42.8%,32.4%,11.2%,20.3%,30.7%,38.6%,70.1%,,17.7%

# From PubChem BioAssay (NCI)
